Measurements taken from the supplement of paper PMC9023506.
Where a name gives a salt, the structure may show the parent alone.

system: Danio rerio larvae (5 dpf); experiment: habituation to 1-s acoustic pulses, difference vs DMSO (percentage points (treated minus DMSO)); higher = more of the behaviour than the DMSO vehicle control; conditions: 10 µM; exposure time: 3 h pre-incubation + 3 h imaging
Experimental: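 5-dpf wild-type zebrafish larvae were imaged in 96-well plates. They were treated with 190 Tocris FDA-approved drugs at 10 µM (1 µl/ml DMSO) for 3 h before and 3 h during imaging at 28.5 °C, 48 larvae per drug. Automated image analysis gave % time moving and optomotor responses. Values are drug group mean minus DMSO vehicle mean (n=844), in percentage points, for 10 behaviours.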

Structure (SMILES)	habituation to 1-s acoustic pulses
CC1CNc2c(cccc2S(=O)(=O)N[C@@H](CCCNC(=N)N)C(=O)N2CC[C@@H](C)C[C@@H]2C(=O)O)C1 (stereo not given in full) [Argatroban]	-0.436
Clc1ccc(COC(Cn2ccnc2)c2ccc(Cl)cc2Cl)c(Cl)c1 (stereo not given) [Miconazole nitrate]	-15.5
CCOC(=O)c1ncn2c1CN(C)C(=O)c1cc(F)ccc1-2 [Flumazenil]	-2.91
CCOc1cc(CC(=O)N[C@@H](CC(C)C)c2ccccc2N2CCCCC2)ccc1C(=O)O [Repaglinide]	-8.43
C[C@]12CCC(=O)C=C1CC[C@@H]1[C@@H]2[C@@H](O)C[C@@]2(C)[C@H]1CC[C@]2(O)C(=O)CO [Hydrocortisone]	2.73
Cn1nnc2c(C(N)=O)ncn2c1=O [Temozolomide]	4.01
CC[C@H](C)C(=O)O[C@H]1C[C@@H](C)C=C2C=C[C@H](C)[C@H](CC[C@@H]3C[C@@H](O)CC(=O)O3)[C@H]21 [Lovastatin]	-1.04
COc1c(C)c2c(c(O)c1C/C=C(\C)CCC(=O)OCCN1CCOCC1)C(=O)OC2 [Mycophenolate mofetil]	0.172
CN/C(=N\CCSCc1nc[nH]c1C)NC#N [Cimetidine]	5.48
CN(C)CCC[C@@]1(c2ccc(F)cc2)OCc2cc(C#N)ccc21 [Escitalopram oxalate]	-4.74
Nc1nc(Cl)nc2c1ncn2[C@@H]1O[C@H](CO)[C@@H](O)[C@@H]1F [Clofarabine]	-0.305
CO[C@H]1/C=C/O[C@@]2(C)Oc3c(C)c(O)c4c(O)c(c5c(nc6cc(C)ccn65)c4c3C2=O)NC(=O)/C(C)=C\C=C\[C@H](C)[C@H](O)[C@@H](C)[C@@H](O)[C@@H](C)[C@H](OC(C)=O)[C@@H]1C [Rifaximin]	-3.04
CC(=O)Oc1cc2c(s1)CCN(C(C(=O)C1CC1)c1ccccc1F)C2 (stereo not given) [Prasugrel]	2.1
C[C@H](Cc1cc2c(c(C(N)=O)c1)N(CCCO)CC2)NCCOc1ccccc1OCC(F)(F)F [Silodosin]	7.97
Nc1cc(N2CCCCC2)nc(N)[n+]1[O-] [Minoxidil]	5.2
CN(C)C(=N)NC(=N)N [Metformin hydrochloride]	0.867
Cc1ccc(N(CC2=NCCN2)c2cccc(O)c2)cc1 [Phentolamine Mesylate]	5.8
Nc1nc2[nH]cc(CCc3ccc(C(=O)N[C@@H](CCC(=O)O)C(=O)O)cc3)c2c(=O)[nH]1 [Pemetrexed]	-1.43
O=C1CCc2cc(OCCCCc3nnnn3C3CCCCC3)ccc2N1 [Cilostazol]	-0.365
COc1ccc([C@@H]2Sc3ccccc3N(CCN(C)C)C(=O)[C@@H]2OC(C)=O)cc1 [Diltiazem hydrochloride]	-0.578

Structure (SMILES)	habituation to 1-s acoustic pulses
Cc1cccc(C)c1OCC(C)N (stereo not given) [Mexiletine hydrochloride]	5.97
Nc1cccc2c1CN(C1CCC(=O)NC1=O)C2=O (stereo not given) [Lenalidomide]	-1.09
CNCc1ccc(-c2[nH]c3cc(F)cc4c3c2CCNC4=O)cc1 [Rucaparib camsylate]	4.21
CN(CCOc1ccc(CC2SC(=O)NC2=O)cc1)c1ccccn1 (stereo not given) [Rosiglitazone]	0.476
CCCCNc1cc(C(=O)O)cc(S(N)(=O)=O)c1Oc1ccccc1 [Bumetanide]	-0.875
CCCCC1=NC2(CCCC2)C(=O)N1Cc1ccc(-c2ccccc2-c2nnn[nH]2)cc1 [Irbesartan]	1.51
O=c1[nH]c(=O)n([C@H]2C[C@H](O)[C@@H](CO)O2)cc1C(F)(F)F [Trifluorothymidine]	4.64
NC(=O)c1ncn([C@@H]2O[C@H](CO)[C@@H](O)[C@H]2O)n1 [Ribavirin]	-1.17
CCN(Cc1ccncc1)C(=O)C(CO)c1ccccc1 (stereo not given) [Tropicamide]	-1.73
CCCc1nc2c(C)cc(-c3nc4ccccc4n3C)cc2n1Cc1ccc(-c2ccccc2C(=O)O)cc1 [Telmisartan]	-0.195
Cc1c(-c2ccc(O)cc2)n(Cc2ccc(OCCN3CCCCCC3)cc2)c2ccc(O)cc12 [Bazedoxifene acetate]	0.273
COc1cccc2c1C(=O)c1c(O)c3c(c(O)c1C2=O)C[C@@](O)(C(=O)CO)C[C@@H]3O[C@H]1C[C@H](N)[C@H](O)[C@H](C)O1 [Doxorubicin hydrochloride]	3.26
CC(C)c1nc(CN(C)C(=O)N[C@H](C(=O)N[C@@H](Cc2ccccc2)C[C@H](O)[C@H](Cc2ccccc2)NC(=O)OCc2cncs2)C(C)C)cs1 [Ritonavir]	-0.262
Cc1ccsc1C(=CCCN1CCC[C@@H](C(=O)O)C1)c1sccc1C [Tiagabine hydrochloride]	6.27
Cc1cccc(CN2CCN(C(c3ccccc3)c3ccc(Cl)cc3)CC2)c1 (stereo not given) [Meclizine dihydrochloride]	-10.1
N#Cc1ccc(C(c2ccc(C#N)cc2)n2cncn2)cc1 [Letrozole]	2.44
CC(C)(C(=O)O)c1ccc(C(O)CCCN2CCC(C(O)(c3ccccc3)c3ccccc3)CC2)cc1 (stereo not given) [Fexofenadine hydrochloride]	0.783
Nc1nc(NC2CC2)c2ncn([C@H]3C=C[C@@H](CO)C3)c2n1 [Abacavir hemisulfate]	3.08
OCCOCCN1CCN(C2=Nc3ccccc3Sc3ccccc32)CC1 [Quetiapine hemifumarate]	-4.36
C[C@H]1O[C@H](O[C@H]2[C@H](O)[C@@H](O)[C@@H](O[C@H]3[C@H](O)[C@@H](O)C(O)O[C@@H]3CO)O[C@@H]2CO)[C@H](O)[C@@H](O)[C@@H]1N[C@H]1C=C(CO)[C@@H](O)[C@H](O)[C@H]1O (stereo not given in full) [Acarbose]	3.26
